Our source for the INHIBITION values is ChEMBL document CHEMBL4513216, “Probing the Open Global Health Chemical Diversity Library for Multistage-Active Starting Points for Next-Generation Antimalarials” (ACS Infect Dis, 2020).

The whole screen tested about 69,000 compounds, of which about 8,600 (12%) showed an effect of 50% or more. This excerpt belongs to a sample that is enriched for strong results.

This experiment relates to Plasmodium berghei. Put plainly: Screen against P. berghei liver stage (PbLuc), transformed with Luciferase, at 10uM. It is filed as functional, HepG2. Particulars: tested at 10 uM.
Take `NC(=O)C1CCN(Cc2ccc(S(=O)(=O)N3CCCC3)o2)CC1`: the INHIBITION was determined as 16.5%. The result for `NC(=O)c1ccc(N2CCCCC2)c(NC(=O)c2cc(Br)ccc2Cl)c1` reads 81.2%; that for `O=C(Nc1nc(-c2ccccc2)ns1)N1CC[C@H](O)C1`, 9.79%; that for `Cc1ncsc1C(=O)NCCNc1cnccn1`, 60%.

As to `CN(C)c1cc(N2CCN(c3ccccn3)CC2)ncn1`, the INHIBITION was 41.1%. For `CC(=O)NCc1ccc(-n2ccnc2C)nc1`, the INHIBITION stood at 57.6%. The result for `CC(=O)N1CCCC2(C1)CN(C(=O)C1CCCCC1)CCO2` (stereo not drawn) reads 9.97%; that for `Cc1cnn(CC2CCCCN2C(=O)c2cc(Cl)c[nH]2)c1` (stereo not drawn), 40.3%. For `Cc1n[nH]c(SCC(=O)NC(c2ccccn2)C(C)C)n1` (stereo not drawn), the INHIBITION was found to be 58.7%. The result for `c1csc(CN2CCO[C@@H]3CN(C4CCOCC4)C[C@@H]3C2)c1` reads 64.4%; that for `Cc1nccn1CCC1CCN(c2ncccn2)CC1`, 48.5%. To `CN(C)Cc1cc(=O)n2c(n1)CN(C(=O)Cc1cccs1)CCC2` belongs 27.6%; to `CC(C)c1nnc2n1CC(CNCc1nc3ccccc3o1)CC2` (stereo not drawn), 13%; to `C1CC(CN2C[C@@H]3CC[C@H]2CN(Cc2nnc(C4CC4)o2)C3)C1`, 27.5%. The result for `O=c1[nH]c2cn(-c3ccc(Cl)cc3)c(=O)n2[nH]1` reads -20.6%; that for `Cn1ccc(C(=O)N2CCN(Cc3ccccc3F)CC2)cc1=O`, -57%. On to `O=C(c1ccoc1)N1CCC2(C1)CN(c1ncc(F)cn1)C2`, for which the INHIBITION is -0.813%.

With `Cc1cc(NC(=O)NCC(O)COc2ccccc2)n(C)n1` (stereo not drawn), the INHIBITION was 25.365%. To `CCOCC1CN(C2CCCC2)Cc2cnn(CC3CCOCC3)c21` (stereo not drawn) belongs 58.8%. The result for `COc1cc(N2CC[C@H](O)[C@@H]2Cc2cccnc2)ncn1` reads 6.6%. To `c1cnc(N2CCN(CCn3ccnc3-c3ccncc3)CC2)nc1` belongs 50.5%; to `O=C1CCNc2ccc(F)cc2CN1Cc1ccco1`, 1.8%. Turning to `COCCN(Cc1nc2c(cnn2C)c(=O)[nH]1)C(C)COC` (stereo not drawn), the INHIBITION came out at -7.35%. To `CCC1(O)CCCN(c2nc(C(C)(C)C)nc3c2cnn3C)C1` (stereo not drawn) belongs 48%; to `COCCN1CCN(Cc2coc(-c3ccccc3Cl)n2)CC1`, 63.8%. The result for `COC(=O)CN1CCCn2nc(CCC(=O)N3CCCC3)cc2C1` reads 32.4%; that for `COc1ccc2c3c1CN(C(=O)N(C)C)CC3=CC(C)(C)CO2`, 25.3%; that for `O=C(CCc1cc2n(n1)CCCN(CCc1ccccc1)C2)NC1CC1`, 24.1%.

Turning to `CC(C)(C)c1ccc(C2(C(=O)NCCS(C)(=O)=O)CC2)cc1`, the INHIBITION came to 62.3%.

For the compound `Cc1ccccc1Oc1ncccc1CNC1CCC1`, the INHIBITION was 28%. To `O=C(c1cnc(NCc2sccc2Br)c(Cl)c1)N1CCCCC1` belongs 24.2%; to `COc1cccc(CN2CC3(CCNCC3)CCC2=O)c1OC`, 24.2%; to `Cc1nc(O)c2nnn(C[C@H]3CCCN3C(=O)C3CCCC3)c2n1`, 30.4%. The result for `CCNC(=O)c1ccc2c(c1)nc1n2CCN(Cc2ccco2)C1` reads -9.48%; that for `c1coc(CN2CCc3onc(Cn4cccc4)c3C2)c1`, 20.1%; that for `CSc1nccc(N2CCCC(c3nccn3C(C)C)C2)n1` (stereo not drawn), 27.6%. The result for `CCCc1noc(C2CCCCN2C(=O)C2CCCC2)n1` (stereo not drawn) reads -11.7%; that for `COc1cc(N2CCC3(CC2)CCN(c2cccnc2)C3=O)ncn1`, 68.4%; that for `CCc1c(C(=O)O)nnn1-c1cccc(C)c1C`, 6.09%. For `NCCC(=O)N1CCC2(CC1)CN(C(=O)Cc1ccc(Cl)cc1)CCO2`, the INHIBITION is listed as 64.8%. Take `CO[C@@H]1CCN(c2ncc(F)cn2)[C@H]1Cc1cnn(C)c1`: the INHIBITION amounted to 28.4%. In the case of `CCn1cc(NC(=O)NCc2ccc(CO)c(F)c2)cn1`, the INHIBITION was -59.4%.

For `COc1cc(C2CC(=O)Oc3cc(C)[nH]c(=O)c32)ccc1OCC(=O)O` (stereo not drawn), the INHIBITION was found to be 13.1%.

Turning to `O=C(O)C1CN(c2cccc(Cl)c2)CCO1` (stereo not drawn), the INHIBITION is -6.92%. With `Cn1cccc(NC(=O)NCCOCc2ccccc2)c1=O`, the INHIBITION stood at 28.5%. To `CC(CCn1cccn1)Nc1ccc(-c2nccn2C)nn1` (stereo not drawn) belongs 48.5%; to `COCCOc1ncccc1C(=O)N1CCCC(n2ccnc2C)C1` (stereo not drawn), -19.9%.

Take `OC1(CN2CCCC2)COCCN(c2ncnc3[nH]ccc23)C1` (stereo not drawn): the INHIBITION turned out to be 19.3%. The result for `CC(C)c1nnc(NC(=O)NCc2cccnc2NCCN(C)C)s1` reads 25.7%; that for `Cc1nnsc1CN(C)Cc1ccc(C(=O)Nc2sccc2C#N)cc1`, 55.4%. Consider `Cn1cc(CN2C[C@@H](NC(=O)c3cscn3)[C@H]3OCCC[C@H]32)cn1`, for which the INHIBITION is reported as -4.88%. The result for `OCCN(Cc1ccccc1)Cc1ccsc1` reads 3.96%; that for `Cc1cccc(COC[C@H]2CC[C@H]3[C@H](CCN3C(=O)CC3CC3)O2)n1`, 2.84%.
